This is a sample that favours compounds with a hit; in the whole collection about 4% have one here.
GDH-TPI counter: GDH-TPI coupling enzyme inhibitors, primary screen, artefact control for M. tuberculosis FBA inhibitor project, biochemical, absorbance, full deck; GDH-TPI coupled enzyme counterscreen, NADH absorbance; inhibition, % at 4.8 µM; hit rate 1.2% among 360,000; in the data active = inhibition above about 30%;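 also: 0% = DMSO wells and 100% = wells lacking the enzyme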
Mtb FBA inh: Mtb FBA enzyme inhibitors, primary screen, biochemical, fluorescence, strain H37Rv; Fructose-bisphosphate aldolase (Mycobacterium tuberculosis (strain ATCC 25618 / H37Rv)), …; purified M. tuberculosis FBA, fluorescence read-out; inhibition, % at 1 µM; hit rate 2.3% among 360,000; in the data active = inhibition above about 27%;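 also: 0% = vehicle and 100% = reference inhibitor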
Rv3671c inh: Rv3671c serine protease inhibitors, primary screen, biochemical, fluorescence polarization, M. tuberculosis H37Rv; inhibition, % at 5.96 µM; hit rate 0.048% among 320,000; in the data active = inhibition above about 38%;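 also: extracellular domain of Rv3671c used as enzyme; 0% = enzyme with DMSO and 100% = no enzyme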
RecA intein inh: Mtb RecA intein splicing inhibitors, primary screen, biochemical, fluorescence, HTS; Protein RecA (Mycobacterium tuberculosis (strain ATCC 25618 / H37Rv)), P9WHJ3; hit rate 0.75% among 290,000; cell-free RecA intein splicing; inhibition, % (concentration not given with the values); in the data active = inhibition above about 30%; inconclusive = no clear call, values can overlap the other calls;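 also: 0% = vehicle wells and 100% = reference inhibitor control wells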
UGM FP inh: M. tuberculosis UGM enzyme inhibitors, primary screen, biochemical, fluorescence polarization, single point. UDP-galactopyranose mutase (Mycobacterium tuberculosis (strain ATCC 25618 / H37Rv)), …. purified UGM, fluorescence polarization probe displacement. inhibition, % at 10 µM. hit rate 0.06% among 320,000. AID 504406, 2011; in the data active = inhibition above about 10%, passing the limit was not always enough; inconclusive = no clear call, values can overlap the other calls
Target sequence (P9WIQ1 whole entry, looked up): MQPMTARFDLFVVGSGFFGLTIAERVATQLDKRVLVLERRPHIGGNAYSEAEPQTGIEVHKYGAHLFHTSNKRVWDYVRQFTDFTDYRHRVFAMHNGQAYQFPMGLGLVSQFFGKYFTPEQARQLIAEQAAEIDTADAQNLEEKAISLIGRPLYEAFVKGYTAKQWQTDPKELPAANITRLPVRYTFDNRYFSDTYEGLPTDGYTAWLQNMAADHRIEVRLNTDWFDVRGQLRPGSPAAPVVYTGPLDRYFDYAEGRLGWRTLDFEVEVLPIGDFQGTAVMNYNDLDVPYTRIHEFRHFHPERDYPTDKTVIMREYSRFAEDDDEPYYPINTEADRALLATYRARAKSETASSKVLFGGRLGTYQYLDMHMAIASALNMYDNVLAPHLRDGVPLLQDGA
Mtb betalactam: beta-lactam sensitization of Mtb H37Rv, H37Rv | M. tuberculosis H37Rv growth with meropenem, percent inhibition | inhibition, % at 25 µM | hit rate 0.27% among 330,000 | AID 434955, 2010; call rule not given here;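 also: growth measured after seven days incubation then overnight dye step; 0% = bacteria only wells and 100% = bacteria with antibiotic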
Numbers without * were called inactive; i = inactive; ? = inconclusive; · = no result shown; + = active, no number; ! = repeats disagree.

SMILES	GDH-TPI counter	Mtb FBA inh	Rv3671c inh	RecA intein inh	UGM FP inh	Mtb betalactam
CC(CN1CCC(n2nccc2NC(=O)c2ccccc2Cl)CC1)c1ccccc1 (centres undefined)	-2	-2	-1	1	-1	?
COc1ccccc1-c1cc(C(F)(F)F)nc(S(=O)(=O)CCCC(=O)O)n1	9	1	-5	24	4	?
CN(c1ccccc1)c1ccc(/C=N/N2CCOCC2)cc1	31*	0	-1	-6	0	3
CCOc1ccccc1N(C(=O)c1snc(C(N)=O)c1N)C(C(=O)NCc1ccccc1)c1ccc(O)cc1 (centres undefined)	10	7	·	-2	·	·
CCN(CC)CCCNc1cc(C)c(C#N)c2nc3ccccc3n12	14	116*	·	·	·	·
c1ccc2c3c(cc(N4CCOCC4)c2c1)OC1(N2CCOCC2)CCCCC1O3 (centres undefined)	1	89*	-14	2	2	-3
Cc1ccc(/C=C2\SC(=O)N(CCC(=O)N3CCN(C)CC3)C2=O)cc1	35*	0	-12	0	1	-4
Cc1cc(C)nc(-n2nc(C)cc2NC(=O)CNC2CCCCC2)n1	-1	0	-5	0	0	-4
CS(=O)(=O)c1ccc2nc(NC3(C(F)(F)F)N=C4SCCN4C3=O)sc2c1 (centres undefined)	9	1	-4	-2	2	-4
O=[N+]([O-])c1cc([N+](=O)[O-])c(N2CCCCCC2)cc1NCCO	34*	-6	0	10	1	40
O=C1C(=Cc2cn(-c3ccccc3)nc2-c2ccc(OCc3ccccc3F)cc2)SC(=S)N1CCS(=O)(=O)O	5	0	·	·	·	·
CCOc1ccccc1N1CC(O)=C(c2nc3ccccc3s2)C1=N	23	4	1	1	2	12
COc1ccc(Cl)cc1S(=O)(=O)NC(C)C(=O)NCCCn1ccnc1 (centres undefined)	-2	-3	7	0	0	-4
C=CCn1c(=O)c(C#N)cc2c(=O)n3ccccc3nc21	-1	+	2	-1	1	-11
O=S(=O)(N/N=C/c1ccc(N2CCOCC2)cc1)c1ccc(Br)cc1	36*	1	-4	3	0	-6
Cc1ccc(C)c(SCC(=O)Nc2cc(S(=O)(=O)N3CCOCC3)ccc2C)c1	-4	-1	·	·	·	·
COc1ccc(-n2nc3cc(C)c(NC(=O)CC(C)C)cc3n2)cc1	·	·	·	-5	·	·
CN(N)C(=S)NCc1ccccc1	-3	+	-3	-1	3	?
CCCCn1c(=NC(C)=O)c(C#N)cc2c(=O)n3cccc(C)c3nc21	0	102*	15	-2	-3	1
O=C(/C=C/c1ccc2c(c1)OCO2)c1ccccn1	8	4	-12	5	-4	-8
COc1cccc(-c2c(C(=O)N/N=C(\C)c3cccs3)nnn2-c2nonc2N)c1	31*	4	-11	-4	-1	-5
O=c1[nH]c(N/N=C\c2ccc3c(c2)OCO3)nc2ccccc12	29	15	12	-1	-1	40
O=c1[nH]cnc2ncc(-c3ccc(O)cc3)nc12	29	-2	4	-2	-6	-5
Cc1cccc(NC(=S)NC2CCCCC2)n1	2	1	-7	0	-1	1
O=C1Cn2c(nc3ccccc32)-c2ccccc2N1	7	4	-18	0	0	4
SMILES	GDH-TPI counter	Mtb FBA inh	Rv3671c inh	RecA intein inh	UGM FP inh	Mtb betalactam
O=[N+]([O-])c1ccc(NCc2ccc(Cl)cc2)nc1	34*	-3	8	5	3	0
O=c1cnc2cc([N+](=O)[O-])ccc2[nH]1	14	-2	-5	-23	-1	0
CCOc1cc(/C=N/NC(=O)C(=O)N/N=C/c2ccc(O)c(OCC)c2)ccc1O	51*	-3	7	-8	-2	-1
COc1cccc(/C=C2\SC(=O)N(CCC(=O)N3CCC(C(=O)O)CC3)C2=O)c1	46*	-1	2	0	-3	4
COc1ccc(-c2cc3ccc(OCC(N)=O)cc3oc2=O)cc1OC	32*	2	-12	-54	3	7
COc1ccc(/C=C/C(=O)Nc2ccccc2C(=O)N2CCCC2)cc1	36*	-1	-6	-6	-3	-8
O=C(Oc1ccc2ccc(=O)oc2c1)c1ccco1	4	+	-1	-1	1	-6
CN(CC(=O)Nc1ccc(Cl)c(C(F)(F)F)c1)C(=O)CCNC(=O)c1ccco1	-1	1	-3	-1	1	-13
CCc1cc2c(=O)n(-c3ccccc3)c(=S)[nH]c2s1	32*	2	-2	-1	4	-12
COc1ccc(NC(=O)C(=O)NNC(=O)c2cccs2)c(OC)c1	36*	1	-2	2	-2	75
C=CCn1c(-c2cccc(OC)c2)nc2nc3ccccc3nc21	54*	3	-3	3	-2	6
Cc1onc(-c2ccccc2Cl)c1C(=O)Nc1cccc(-c2cn3cccnc3n2)c1	31*	128*	-5	·	0	-6
CCOc1cc(/C=C(/C#N)C(=O)Nc2ccc(O)cc2)cc(Br)c1O	2	-21	-1	60*	-15	-2
COc1cc(/C=N/NC(=O)c2cc(-c3cccs3)nc3ccccc23)ccc1O	56*	7	-8	1	2	-3
NS(=O)(=O)c1cc2c(cc1Cl)NC(C1CC3C=CC1C3)NS2(=O)=O (centres undefined)	7	4	-2	·	2	1
NS(=O)(=O)c1cccc(NC(=O)c2cc(-c3cccs3)nc3ccccc23)c1	13	26	-36	·	2	-4
O=C(c1ccc(N2CCN(C(=O)c3ccc(F)c(F)c3)CC2)cc1)c1cccc(F)c1	32*	-1	0	3	1	14
C=CCNC(=O)c1c(N)n(Cc2ccco2)c2nc3ccccc3nc12	11	113*	-13	-232	3	14
CCCc1[nH]nc2c1C(c1ccc(OC)c(Cn3nnc4ccccc43)c1)C(C#N)=C(N)O2 (centres undefined)	9	-4	-2	70*	0	3
COc1ccc(CCNC(=O)c2cnc3scc(C)n3c2=O)cc1OC	33*	5	4	0	4	-6
O=C(CCNc1n[nH]c(=O)[nH]c1=O)N/N=C/c1ccccc1Br	-4	2	1	1	1	-5
CC1(C)CC(N2CCCCC2)=CC(=[N+]2CCCCC2)C1	90*	-4	-6	0	3	-9
O=C(O)CCNC(=O)/C(=C\C=C\c1ccccc1)NC(=O)c1ccccc1	53*	5	11	0	·	-3
